Bioassay records: PubChem BioAssay, Sanford-Burnham Center for Chemical Genomics
tim10-1 inh – growth inhibitors of tim10-1 mutant yeast, primary screen, luminescence, uHTS. S. cerevisiae tim10-1 ts strain growth, BacTiter-Glo, 24 h. inhibition, % at 20 µM. 330,000 compounds, 2.2% hits. AID 463190, 2010;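 active = inhibition of at least 40%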;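 note: mutant grown at 25 °C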
tim23-1 inh – growth inhibitors of tim23-1 mutant yeast, primary screen, luminescence, uHTS | S. cerevisiae tim23-1 growth, BacTiter-Glo luminescence, 24 h | inhibition, % at 20 µM | 330,000 compounds, 1.3% hits;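 active = growth inhibition of the mutant yeast at or above 50%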;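 note: temperature-sensitive mutant grown at 25 °C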
NALP3 yeast inh – NALP3 inflammasome inhibitors in reconstituted yeast, primary screen, luminescence, uHTS; Yeast reconstituted NLRP3/ASC/caspase-1, beta-gal luminescence, 24 h; inhibition, % at 10 µM; 330,000 compounds, 0.39% hits; AID 2825, 2010;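 active = inhibition of 50% or more; inactive = inhibition below 50%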
NALP1 inh – NALP1 inflammasome inhibitors in reconstituted yeast, colorimetric, S. cerevisiae, triplicate retest; S. cerevisiae NALP1/ASC/caspase-1 growth, X-gal OD620, 72 h; inhibition, % at 10 µM; 280,000 compounds, 0.61% hits; AID 2071, 2009; in the data active = inhibition mostly above about 24%, no sharp cut-off; inactive = mostly below about 32%
TIM10 inh – growth inhibitors of isogenic TIM10 control yeast, primary screen, counter-screen for tim10-1 yeast inhibitor project, luminescence, uHTS. S. cerevisiae TIM10 strain growth, BacTiter-Glo luminescence, 24 h. inhibition, % at 10 µM. 330,000 compounds, 1.4% hits;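 active = inhibition of 40% or more at the single tested concentration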;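 note: wild-type TIM10 isogenic control strain grown at permissive 25 °C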
tim10-1 confirm – growth inhibitors of tim10-1 mutant yeast, confirmation, single concentration, luminescence, S. cerevisiae. 7,400 compounds, 56% hits. S. cerevisiae tim10-1 ts strain growth, BacTiter-Glo, 24 h. shares compounds with tim10-1 inh. inhibition, % at 20 µM. AID 463213, 2010;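 active = inhibition of yeast growth at or above a set limit in either of two repeat tests at 20 µM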;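 note: tim10-1 mutant grown at permissive 25 °C to find synthetic lethal compounds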
TIM10 conf – growth inhibitors of wild-type TIM10 yeast, confirmation, counter-screen for tim10-1 synthetic lethality project, single concentration, luminescence, S. cerevisiae | shares compounds with TIM10 inh | S. cerevisiae tim10 strain growth, BacTiter-Glo luminescence, 24 h | inhibition, % at 10 µM | 4,600 compounds, 63% hits | AID 463215, 2010;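 active = inhibition of yeast growth at or above a set limit in either of two replicates at 10 µM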; note: this counterscreen used the strain with wild-type TIM10
Numbers stand for hits; 0 = inactive; - = no result given. Most compounds without a hit are left out; they make up all but 4% or so of the library.

SMILES | tim10-1 inh | tim23-1 inh | NALP3 yeast inh | NALP1 inh | TIM10 inh | tim10-1 confirm | TIM10 conf
O=C(COC(=O)COc1ccccc1)Nc1ncc([N+](=O)[O-])s1 | 0 | 0 | 0 | - | 0 | - | -
Oc1cccc(/C=N/N(Cc2ccccc2)c2ccccc2)c1 | 53 | 0 | 0 | 0 | 48 | 0 | 41
COc1ccc(NC(=O)/C(C#N)=C/c2c(C)nn(-c3ccc(F)cc3)c2Cl)cc1OC | 50.8 | 0 | 0 | 0 | 48.9 | 45.2 | 42.1
CCn1c(/C=C/c2ccccc2)nc2ccccc21 | 0 | 0 | 0 | 0 | 0 | - | -
CN1c2ccccc2-c2nc3ccccc3n2C1c1ccncc1 (stereo not given) | 0 | 0 | 0 | 0 | 0 | - | -
O=C(/C=C/c1ccc(N2CCC(c3ccccc3)=N2)cc1)c1ccccc1 | 41.3 | 0 | 0 | 0 | 43.5 | 0 | 0
CC(C)c1ccccc1NC(=S)NC(C)c1ccccc1 (stereo not given) | 42 | 0 | 0 | - | 42 | 0 | 0
Cc1nccn1-c1cc(C(C)(C)C)nc2c(-c3ccccc3)cnn12 | 50.4 | 0 | 0 | 0 | 53.8 | 48.1 | 54.7
Nn1cnnc1N/N=C/c1cccc(Cl)c1Cl | 51.0 | 0 | 0 | 0 | 52.3 | 50.2 | 59.9
CCOC(=O)C1CCN(c2cc3c(cc2NC(=O)c2cc(OC)ccc2Br)n(C)c(=O)n3C)CC1 | 0 | 0 | 0 | 0 | 0 | - | -
Cc1ccc2nc(-c3ccc(Br)o3)oc(=O)c2c1 | 41 | 0 | 0 | 0 | 48 | 35 | 33
CCCC1CC(C)(c2csc(Nc3ccc(OCC)cc3)n2)OC1=O (stereo not given) | 40.4 | 0 | 0 | 0 | 48.3 | 0 | 46.1
CCOc1ccc(-c2nnc(N(CC)C(=O)C3CCC3)s2)cc1 | 42.8 | 0 | 0 | 0 | 43.3 | 31.0 | 35.1
O=C1OC(c2ccc(F)cc2)=C/C1=C\c1ccc([N+](=O)[O-])o1 | 71.3 | 0 | 0 | 0 | 63.8 | 41.0 | 59.2
N/C(=N\OC(=O)c1ccco1)c1ccc(Cl)cc1 | 47 | 0 | 0 | 0 | 54 | 47 | 0
O=C(c1sc2ccccc2c1Cl)N1CCN(CCc2ccccn2)CC1 | 0 | 0 | 0 | 0 | 0 | - | -
CCCn1c(SCC(N)=O)nc2c(c1=O)C1(CCCC1)Cc1ccccc1-2 | 0 | 0 | 0 | 0 | 0 | - | -
COc1ccc(CCNC(=S)NC(=O)c2cc(OC)c(OC)c(OC)c2)cc1OC | 0 | 0 | 0 | 0 | 0 | - | -
O=C(COC(=O)c1ccco1)c1ccc(Cl)cc1 | 0 | 0 | 0 | 0 | 0 | - | -
Cc1cccc(C)c1NC(=O)CNC(=O)c1ccccc1OCc1ccccc1 | 0 | 0 | 0 | - | 0 | - | -
CCCCN(C(=O)CSCC(=O)Nc1ccc(OC)cc1)c1c(N)n(Cc2ccccc2)c(=O)[nH]c1=O | 0 | 0 | 0 | - | 0 | - | -
CS(=O)(=O)c1ccc(Sc2nc3ccccc3s2)c([N+](=O)[O-])c1 | 45.9 | 0 | 0 | 0 | 41.7 | 38.0 | 0
O=C(ON=C1CCN(S(=O)(=O)c2ccccc2)CC1)c1cccc(Cl)c1 | 66.5 | 0 | 0 | 0 | 46.8 | 67.0 | 55.0
CN1CCN(S(=O)(=O)c2ccc(CNC(=O)c3ccccc3)s2)CC1 | 0 | 0 | 0 | 0 | 0 | - | -
CCOC(=O)CNS(=O)(=O)c1ccc(C)cc1 | 0 | 0 | 0 | 0 | 0 | - | -
SMILES | tim10-1 inh | tim23-1 inh | NALP3 yeast inh | NALP1 inh | TIM10 inh | tim10-1 confirm | TIM10 conf
CN(C)CCCN(C(=O)c1ccc(S(=O)(=O)N2CCc3ccccc3C2)cc1)c1nc2ccc(F)cc2s1 | 59 | 0 | 0 | 0 | 57 | 36 | 45
S=C(NCCc1ccccc1)Nc1ccc(Cl)cc1Cl | 0 | 0 | 0 | 0 | 49.2 | - | 48.9
Cc1ccc(/C=C/C(=O)NN2CCN(C)CC2)cc1 | 0 | 0 | 0 | 0 | 0 | - | -
O=C(Nc1ccccc1)Nc1ccc(S(=O)(=O)N2CCCCC2)cc1 | 43.3 | 0 | 0 | 0 | 50.8 | 31.9 | 0
CCOC(=O)CC(=O)CSc1nc2c(C)c(C)ccc2cc1C | 0 | 0 | 0 | 0 | 0 | - | -
O=C(CSc1nnc(-c2ccccc2F)n1CCc1ccccc1)Nc1ccc2[nH]c(=O)[nH]c2c1 | 0 | 0 | 0 | 0 | 0 | - | -
Cc1cccc2sc(N(CCCN(C)C)C(=O)c3ccc(S(=O)(=O)N4CCc5ccccc5C4)cc3)nc12 | 41 | 0 | 0 | 0 | 40 | 0 | 0
Cc1cc2cc(C)c(NCCNC(=O)c3ccccc3Cl)nc2cc1C | 41.6 | 0 | 0 | 0 | 44.4 | 0 | 0
COc1ccc(S(=O)(=O)N(C)C[C@@H]2Oc3c(NS(C)(=O)=O)cccc3C(=O)N([C@@H](C)CO)C[C@H]2C)cc1 | 0 | 0 | 0 | - | 0 | - | -
Cc1cc(C)c(C(=O)/C=C/c2cccc3ccccc23)c(=O)[nH]1 | 43.3 | 0 | 0 | 0 | 40.7 | 38.3 | 0
Cc1cc(C(=O)NC(C)C2CCCO2)c(C)o1 (stereo not given) | 0 | 0 | 0 | 0 | 0 | - | -
Cc1cccc(/C(N)=N/OC(=O)c2cccnc2)c1 | 0 | 0 | 0 | 0 | 0 | - | -
Cc1ccc(SCc2[nH]nc3c2C(C(C)C)C(C#N)=C(N)O3)cc1 (stereo not given) | 0 | 0 | 0 | 0 | 0 | - | -
O=C(c1ccc(S(=O)(=O)Nc2ccccc2F)cc1)N1CCN(c2ccccc2O)CC1 | 0 | 0 | 0 | - | 0 | - | -
CCC(=O)Nc1cccc(C(=O)/C=C/c2cccs2)c1 | 45.7 | 0 | 0 | 0 | 42.4 | 0 | 0
O=[N+]([O-])c1ccc(N/N=C/c2cccs2)nc1 | 0 | 0 | 0 | - | 0 | - | -
CC(C)CCOc1ccc(C(=O)NCC(c2ccco2)N(C)C)cc1 (stereo not given) | 0 | 0 | 0 | 0 | 0 | - | -
CCOC(=O)c1ccc(Oc2coc3cc(O)ccc3c2=O)cc1 | 0 | 0 | 0 | 0 | 0 | - | -
O=C(/C=C/c1cccc(Cl)c1)Nn1c(-c2cccs2)nc2ccccc2c1=O | 45 | 0 | 0 | 0 | 43 | 36 | 0
CC(=O)c1ccc(NC(=S)NC2CCCC(C)C2C)cc1 (stereo not given) | 45 | 0 | 0 | 0 | 47 | 43 | 36
Cc1nn(C)cc1S(=O)(=O)Nc1ncccn1 | 0 | 0 | 0 | 0 | 0 | - | -
CCCN(CCC)C(=S)NC(=O)c1ccc(Cl)cc1Cl | 54.4 | 0 | 0 | 0 | 40.1 | 0 | 37.2
S=C(NN=C1C2CC3CC(C2)CC1C3)Nc1ccccc1 | 60 | 0 | 0 | 0 | 51 | 46 | 0
COCCNC(=O)/C(C#N)=C/c1ccc(C(=O)O)cc1 | 0 | 0 | 0 | 0 | 0 | - | -
Cc1cc(C)c2c(=O)n(CC(=O)Nc3ccc(Br)c(C)c3)sc2n1 | 72 | 0 | 0 | 0 | 67 | 93 | 94
